# According to PubChem BioAssay (EPA / NIEHS):
# Records with an inconclusive call do not appear. Active and inactive are the calls of the source. How the source made its calls: active means hit-call score of the fitted dose curve at least 0.9, where 1 is the maximum; inconclusive means response in the unintended direction; inactive means score below 0.9.
# Experiment: STM_H9_OrnCyssISnorm_ratio: Stemina devTOX quickPredict H9 human embryonic stem cell (hESC)-based Assay for Ornithine (ORN):Cystine (CYSS) Ratio (AID 2283714)
# Description: STM_H9_secretome utilizes undifferentiated H9 cells to measure relative changes in two metabolites, ornithine (ORN) and cystine (CYSS) in the secretome, targeting a critical drop in the ORN/CYSS ratio as a biomarker for developmental toxicity.STM_H9_OrnCyssISnorm_ratio is one of 10 components calculated in the STM_H9_secretome assay. It is the ratio value of OrnISnorm_perc to CyssISnorm_perc.Data from the assay component STM_H9_OrnCyssISnorm_ratio was analyzed at the assay endpoint STM_H9_OrnCyssISnorm_ratio in the positive analysis fitting direction relative to DMSO as the negative control and baseline of activity. Using a type of binding reporter, gain or loss-of-signal activity can be used to understand relative metabolite change.
# H9 hESCs maintained in a pluripotent state were exposed to test compound for 72h with chemical replenishment with media replacement every 24h. Cell-conditioned media from the final 24-h treatment period was collected for analysis of the targeted biomarker, and cell viability of the corresponding cell layer was assessed. The chemical library was tested in blinded fashion. Each test plate included 1uM Methotrexate (MTX; Selleck Chemicals, Houston, Texas) as a positive reference, 5 nM MTX as a negative reference, 0.1% DMSO as the neutral (vehicle) control, and sample-level media blanks.H9 cell-conditioned media from the final 24-h treatment period was collected for analysis of the targeted biomarker and cell viability was measured from the corresponding cell layer. Cell viability was measured using the CellTiter-Fluor assay (Promega, Madison, Wisconsin) based on proteolytic cleavage of a substrate to fluorescent signal proportional to the number of living cells. The cell viability Relative Fluorescence Unit (RFU) was background corrected and normalized to mean RFU of the neutral control (0.1% DMSO). The collected H9-cell-conditioned media samples were processed for targeted biomarker analysis as described (Palmer et al., 2013). Briefly, spent media samples were deproteinized (40% acetonitrile) and processed for UPLC-HRMS. Data acquisition was performed using 4 separate UPLC-HRMS systems, consisting of an Agilent 1290 Infinity LC system (Agilent Technologies) interfaced with an Agilent high-resolution mass spectrometer (models G6520A, G6520B, G6530A, and G6224A). A Waters Acquity UPLC BEH Amide column (2.1mm x 50mm, 1.7lm particle size; Waters, Milford, Massachusetts) maintained at 40C was applied for separation of metabolites using a 6.5min solvent gradient with 0.1% formic acid in water and 0.1% formic acid in acetonitrile (1.0ml/min flow rate). Data were acquired using MassHunter Acquisition software (version B 04.00, Agilent Technologies). The extracted ion chromatogram (EIC) areas for ORN, CYSS, and their respective spike-in C13-standards were determined using the Agilent MassHunter Quantitative Analysis software, version B.05.00 or newer (Agilent Technologies), and data were normalized as described in Palmer et al. (2017).
Compound,outcome,AC50
OC[C@@H](O)[C@@H](O)[C@H](O)[C@H](O)CO,inactive,
COC(=O)c1ccc(O)cc1,inactive,
COc1ccc(S(=O)(=O)N2C(=O)[C@@](c3ccccc3OC)(N3C[C@H](O)C[C@H]3C(=O)N(C)C)c3cc(Cl)ccc32)c(OC)c1,inactive,
CCCc1cc(=O)[nH]c(=S)[nH]1,inactive,
Cc1c(C(=O)O)c(O)cc2c1C(=O)c1c(O)c([C@@H]3O[C@H](CO)[C@@H](O)[C@H](O)[C@H]3O)c(O)c(O)c1C2=O,inactive,
O=c1[nH]cc(F)c(=O)[nH]1,,3 µM (active)
O=C(O)Cc1ccccc1Nc1c(Cl)cccc1Cl,inactive,
Oc1ccc2ccccc2c1N=Nc1ccccc1,inactive,
COCCOCCOC,inactive,
COc1ccc2c(c1)c(CC(=O)O)c(C)n2C(=O)c1ccc(Cl)cc1,,84.8 µM (active)
CCOc1ccc2c(c1)C(C)=CC(C)(C)N2,inactive,
NC(=O)Cn1c(=O)cc(CCN2CCN(c3nccc4sccc34)CC2)c2ccc(F)cc21,inactive,
CCCCC(CC)COC(=O)CC(C(=O)OCC(CC)CCCC)S(=O)(=O)O (stereo unspecified),inactive,
C=CCOC(=O)c1ccccc1C(=O)OCC=C,,41.3 µM (active)
Nc1ccccc1N,,8.66 µM (active)
CN1CCN(Cc2cc(-c3ccc4[nH]c(=O)oc4c3)co2)[C@@H](c2ccc(F)cc2)C1,,5 µM (active)
